Pf growth 48h: inhibits P. falciparum growth in the first generation, 48 h; P. falciparum luciferase growth in erythrocytes, 48 h; Potency, µM (series often up to 28.7 µM), actives largely listed as inhibitors; 5.9% of 310,000 active; AID 504832
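Parasite viability was followed by luminescence of a genomically integrated firefly luciferase. Cultures held 0.1% parasitemia at 2% hematocrit (final), incubated under 5% CO2 at 37 C.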
Sm TGR block: inhibitors of Schistosoma mansoni thioredoxin glutathione reductase | Q962Y6 | purified TGR, DTNB reduction, TNB absorbance 405 nm | Potency, µM (top dose mostly 114 µM), usual class: inhibitors | 3% of 360,000 active | AID 485364; also: nearly all actives have a fitted effect of over 60% in size
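First, TGR (20 nM dispensed) and NADPH were mixed with compound. Second, a 15 min room-temperature incubation followed. Third, further NADPH and then DTNB were added to start the reaction. Finally, TNB absorbance was monitored kinetically.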
NS1 inh: inhibitors of influenza NS1 protein function. Potency, µM (titrated, usually from 46.1 µM). 0.4% of 270,000 active. AID 2326; calls by dose curve; also: actives are rising curves; nearly all actives have a fitted effect of over 50% in size
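A cell-based growth assay was used: compounds that relieve NS1-induced slow growth of budding yeast raise OD600. Assay medium was yeast nitrogen base with ammonium sulphate and -URA supplement, pH 6.0, with 2% galactose.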
CHX counter: affects cycloheximide protein synthesis inhibition readout, counter-screen. cell reporter, cycloheximide protein synthesis inhibition counterscreen. max response, %. AID 2314. 12% of 300,000 active; in the data active = max response mostly above about 13%, no sharp cut-off; inactive = mostly below about 14%; also: read at 38.3 µM for the half of the compounds with a filed dose
Pf growth 96h: inhibits malaria parasite growth, 96 h; P. falciparum luciferase reporter growth, 96 h; Potency, µM (top dose mostly 28.7 µM), most hits filed as inhibitors; 6.9% of 320,000 active
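Luminescence readout: decreased luciferase signal marks inhibited growth of reporter-expressing P. falciparum in infected red cells (2% hematocrit, 0.05% parasitemia final), exposed to compound two generations (96 h, 37 C, 5% CO2).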
Shiga toxin inh: blocks Shiga toxin action in Vero cells | 9.2% of 290,000 active | inhibition, % at 38.7 µM | Vero cells, Shiga toxin protein synthesis inhibition reporter; in the data active = inhibition mostly above about 28%, no sharp cut-off; inactive = mostly below about 43%
Of the large screens only hits and unclear results are named; the others gave an inactive call. Shown are actives, neighbours in structure and some others; about 21% of the full set was active somewhere. Unless noted, calls follow the shape of the dose curve; as a rule, active = well fitted curve in the direction sought with a large enough effect; inconclusive = small, poorly fitted or top-dose-only effect, or another doubt; inactive = no such curve, though single readings can be large; an effect the other way counts as inactive or inconclusive.

COc1ccc(NC(=S)NC(C)c2ccncc2)cc1OC (stereo not drawn)	none
CCCC(=O)Nc1cccc(-c2nc3ccccc3o2)c1	CHX counter 26 (no result: Pf growth 96h)
N#Cc1ccc(-c2cn3c(n2)SCC3)cc1	CHX counter 36, Shiga toxin inh 64
CCN(CC)S(=O)(=O)c1ccc(N2CCOCC2)c(NC(=O)Cc2ccc(Cl)cc2)c1	Pf growth 48h 12µM, Pf growth 96h 12µM
CCOP(=O)(OCC)C(NC(=O)c1cc([N+](=O)[O-])cc([N+](=O)[O-])c1)C(F)(F)F (stereo not drawn)	Sm TGR block 12.6µM
O=C(NC1CC(=O)N(c2ccccc2)C1)C1CCCC1 (stereo not drawn)	none (no result: Pf growth 48h, NS1 inh, CHX counter, Pf growth 96h, Shiga toxin inh)
Nc1ccn([C@@H]2O[C@H](CO)[C@H](O)C2(F)F)c(=O)n1	Pf growth 48h 1.9µM, Pf growth 96h 1.5µM (no result: Sm TGR block, NS1 inh, CHX counter, Shiga toxin inh)
O=C(O)CCNC(=O)c1ccc(N=Nc2ccc(O)c(C(=O)O)c2)cc1	none (no result: Sm TGR block, NS1 inh, CHX counter, Shiga toxin inh)
CC(C(=O)N1CCCC1)c1ccc([N+](=O)[O-])cc1 (stereo not drawn)	Pf growth 96h 15µM
Cc1ccc(C2Nc3ccc4ccccc4c3C3=C2C(=O)CC(C)(C)C3)o1 (stereo not drawn)	Pf growth 48h 15µM, CHX counter 13, Pf growth 96h inconclusive
CC(=O)NC12CC3CC(C1)CC(C(=O)NCC(=O)Nc1c(C)cc(C)cc1C)(C3)C2	none (no result: NS1 inh, CHX counter, Shiga toxin inh)
O=C(N/N=C/CCc1ccccc1)C1CCCCC1	none
O=C(Nc1nc2ccccc2s1)c1ccc(F)cc1	CHX counter 32, Shiga toxin inh 82
Cc1cc(NC(=O)CCC(=O)N(c2ccccc2)C(C(=O)NC2CCCC2)c2ccccc2)no1 (stereo not drawn)	Pf growth 48h 14.7µM, Pf growth 96h 8.28µM
Cc1ccc(NC(=O)NCc2cccnc2)cc1	CHX counter 19
COc1ccc(C(=S)N2CCOCC2)cc1OC(=O)c1ccccc1	none
COc1ccccc1C1CCN(c2ccc([N+](=O)[O-])c(OC)c2)CC1	CHX counter 34.7, Shiga toxin inh 64.4
Cc1sc2ncnc(Sc3nnc4sc5ccccc5n34)c2c1C	Pf growth 48h 2.9µM, Pf growth 96h inconclusive
c1ccc(NC2=NCCS2)cc1	none
CCC(C(=O)OC)n1cnc2c(nnn2-c2ccc(OC)cc2)c1=O (stereo not drawn)	none
Cc1ccc(CNC(=O)Cn2ncc3c([nH]c4ccc(C)cc43)c2=O)cc1	none (no result: Pf growth 48h, NS1 inh, CHX counter, Pf growth 96h, Shiga toxin inh)
CC(C)Sc1nc(N)nc(-c2cccs2)c1C#N	Sm TGR block inconclusive, CHX counter 33.4, Shiga toxin inh 105.3
CCc1cc(=O)oc2c(C)c(OCC(=O)N3CCCc4ccccc43)ccc12	Pf growth 48h 12µM (no result: Pf growth 96h)
Cc1nc2ccc(S(=O)(=O)NCC(=O)Nc3ccc(F)cc3)cc2s1	Pf growth 96h inconclusive
CCOC(=O)C(Cc1ccccc1)C(=O)Nc1cccc2ccccc12 (stereo not drawn)	Pf growth 96h inconclusive
CC(C)Oc1ccc(C(=O)Nc2cc(S(=O)(=O)N3CCOCC3)ccc2N2CCOCC2)cc1	Pf growth 48h 13.1µM, Pf growth 96h inconclusive (no result: NS1 inh, CHX counter, Shiga toxin inh)
Cc1cc(N)n(-c2ccc(C(=O)O)cc2)n1	Pf growth 96h inconclusive (no result: Sm TGR block)
Cc1cccc(NC(=O)CSc2cccc3cccnc23)c1	CHX counter 14, Pf growth 96h inconclusive
CC(=O)c1ccc(NC(=O)CSc2nccn2C)cc1	CHX counter 11.0, Shiga toxin inh 65.6
O=C(CCC(=O)Nc1ccccc1)N/N=C/c1ccc2c(c1)OCO2	CHX counter 40.0, Shiga toxin inh 71.1
COC(=O)[C@@H](NCc1cccc(CN([C@H](C(=O)OC)C(C)C)S(C)(=O)=O)c1)C(C)C	Pf growth 48h inconclusive, Pf growth 96h 14.7µM
c1ccc2sc(-c3ccc4c(c3)OCO4)nc2c1	CHX counter 33.6, Shiga toxin inh 51.7
COc1cc(/C=N/Nc2ccc(C(=O)O)cc2)ccc1O	Sm TGR block inconclusive (no result: NS1 inh)
COc1cc(OC)c(C2Nc3ccccc3NC3=C2C(=O)CC(C)(C)C3)cc1OC (stereo not drawn)	Pf growth 96h inconclusive
COc1ccc(-c2cnc(C)o2)cc1S(=O)(=O)Nc1ccc(OC(F)(F)F)cc1	none (no result: Pf growth 48h, NS1 inh, CHX counter, Pf growth 96h, Shiga toxin inh)
COC(=O)c1ccccc1CON1C(=O)C(C)(C)N(OCc2ccccc2C(=O)OC)C(=O)C1(C)C	Pf growth 48h inconclusive, Pf growth 96h inconclusive
